# HT1080 IDH1KD tx: kills HT-1080 cells with IDH1 knockdown. 360,000 compounds, 2% hits. HT-1080 IDH1 knockdown viability, ATP luminescence, 48 h. Potency, µM (highest dose often 46.1 µM), without a hit: at the highest dose activity, negative = toxicity, usual class: cytotoxic;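 further: 0% = DMSO wells and -100% = cell-free medium wells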
#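 Using the IDH1-knockdown HT-1080 line run in the same batch and compound series as the NT line, viability after 48 h at 37 °C was determined by CellTiter-Glo luminescence and expressed as % activity.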
# KB-3-1 cytotox: KB-3-1 parental cell cytotoxicity. KB-3-1 viability, CellTiter-Glo ATP luminescence, 72 h. Potency, µM (top dose mostly 46.1 µM), usual class: cytotoxic. 400,000 compounds, 1.4% hits. AID 1347075; further: on the % scale 0 is the no-effect control and ±100 the full control effect; nearly all actives have a fitted effect of over 60% in size
#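 Cytotoxicity in the drug-sensitive parental line KB-3-1 was scored as loss of CellTiter-Glo luminescence following 72 h incubation with compound. Values come from curve fitting of normalized concentration-response data.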
# S2 tox: viability counter-screen for ATXN expression inhibitors | 400,000 compounds, 0.49% hits | Potency, µM (highest dose often 56.7 µM), usual class: cytotoxic | S2 cells (HEK-293 line with an ATXN2-luciferase reporter) viability, CellTiter-Fluor protease fluorescence, 24 h; further: nearly all actives have a fitted effect of over 40% in size
# KB-V1 MDR tox: KB-V1 MDR subline cytotoxicity; KB-V1 MDR cells viability, CellTiter-Glo, 72 h; Potency, µM (top dose mostly 46.1 µM), hits mostly cytotoxic; 400,000 compounds, 3.4% hits; further: on the % scale 0 is the no-effect control and ±100 the full control effect; nearly all actives have a fitted effect of over 60% in size
#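 Potencies derive from concentration-effect curves fitted to normalized luminescence (CellTiter-Glo) of KB-V1 cells treated for 72 h at 37 degrees C in phenol-red-free DMEM containing 10% FBS.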
# ATXN2 expr inh: inhibitors of ATXN2 expression | HEK-293 ATXN2-luciferase reporter, luminescence, 24 h | Potency, µM (series often up to 57 µM), without a hit: top-dose activity change, negative = inhibition, hits mostly inhibitors | 360,000 compounds, 0.72% hits; further: on the % scale 0 is the no-effect control and ±100 the full control effect; nearly all actives have a fitted effect of over 55% in size
#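 qHTS (up to 57 uM final) was run with 24 h compound exposure of reporter cells at 37 °C. Each well was multiplexed: SteadyGlo luminescence measured ATXN2-luciferase expression after a fluorogenic Gly-Phe-AFC viability readout (25 uM final).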
# HT1080-NT tox: kills 2HG-producing HT-1080-NT fibrosarcoma cells. HT-1080-NT fibrosarcoma viability, CellTiter-Glo ATP luminescence, 48 h. Potency, µM (doses to about 46.1 µM), for the others: at the highest dose activity, negative = less viability, most hits filed as cytotoxic. 360,000 compounds, 1.6% hits. AID 686970;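 further: NT is the 2HG producing partner of a matched IDH1 knockdown line; 0% = DMSO-treated cells and -100% = media-only wells without cells; nearly all actives have a fitted effect of over 55% in size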
#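 Viability of the 2HG-overproducing fibrosarcoma line after 48 hours of compound exposure at 37 degrees C was determined by luminescence with CellTiter-Glo, and concentration-effect curves were then fitted and categorized.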
# * marks the source's active call; other numbers are inactive results; i = inactive; ? = inconclusive; . = no result shown; ! = a repeat was not active; [ ] = remark or other dose. Compounds with a hit are over-represented: about 6.2% of the library has one in this group of screens. The call rests on the fitted dose curve; in most records, active means well fitted curve in the direction sought with a large enough effect; inconclusive means small, poorly fitted or top-dose-only effect, or another doubt; inactive means no such curve, though single readings can be large; an effect the other way counts as inactive or inconclusive. Potency means the concentration at half of the fitted maximal effect.
SMILES,HT1080 IDH1KD tx,KB-3-1 cytotox,S2 tox,KB-V1 MDR tox,ATXN2 expr inh,HT1080-NT tox
Cc1nc(SCc2nc3ccc(Br)cc3[nH]2)c2oc3ccccc3c2n1,.,i,i,i,-31%,.
COc1ccc(Cn2c(=O)[nH]c3cc(C(=O)N4CCN(c5ccccc5F)CC4)ccc3c2=O)cc1,-5%,i,i,i,-15%,5%
Cc1ccccc1OCC(=O)Nc1cccc(C(=O)O)c1,1%,i,i,i,0.17µM*,6%
Nc1c(C(=O)Nc2ccc3c(c2)OCCO3)nnn1CCc1ccccc1,?,6.5µM*,i,?,12%,?
COc1ccc(C2C=C(c3ccccc3)Nc3nnnn32)cc1 (stereo not given),-1%,i,.,i,24%,9%
CNc1ncnc2sc(-c3ccccc3)cc12,-17%,?,i,9.2µM*,10%,-22%
CCCCCCCCNC(C)C(O)c1ccc(SC(C)C)cc1 (stereo not given),?,i,?,16µM*,25µM*!,23µM*
S=C(NCc1ccco1)Nc1ccc(Cl)cc1Cl,-8%,?,i,18µM*,24%,-11%
C=CCn1c(NC(=O)c2ccccc2Cl)c(C#N)c2nc3ccccc3nc21,-27%,?,.,8.2µM*,-18%,-23%
CCOC(=O)CSC1=C(C#N)C(c2ccc(C)s2)CC(=O)N1 (stereo not given),1.8µM*,5.2µM*,i,1.8µM*,-25%,0.71µM*
COc1ccc2c(c1)N(C)/C(=C/c1cccc[n+]1C)S2,13µM*,1.6µM*,?,i,?,?
CC1=C(C(=O)N2CCCCCC2)CC(CC(=O)NCc2cccc3ccccc23)C(=O)N1CCC1=CCCCC1 (stereo not given),?,?,?,18µM*,-31%,?
COc1ccc2cc1Oc1ccc(cc1)C[C@H]1c3c(cc(OC)c4c3Oc3c(ccc5c3[C@H](C2)N(C)CC5)O4)CCN1C,-2%,i,?,?,-3%,-3%
COc1cccc(-c2csc(N3CCN(C(=O)C4CCCCC4)CC3)n2)c1,-4%,?,i,18µM*,-1%,2%
Cc1nc2c3ccccc3nc(SCC(=O)N3CC(C)CC(C)C3)n2n1 (stereo not given),-5%,i,i,0.58µM*,4%,2%
COc1ccccc1-c1cc(NC(C)=O)c2ncc(-c3ccccc3)n2c1,?,i,?,?,-21%,23µM*
Cc1ccc2cn[nH]c2c1NC(=S)NC(=O)c1ccccc1,-5%,i,i,21µM*,0%,-2%
COc1ccccc1CNC(=O)c1c2c(nc3ccccc13)C(=O)N(C1CCCCC1)C2,.,i,.,i,.,.
Cc1cccc(N2CCN(C(=O)C3CCN(S(=O)(=O)Cc4ccccc4)CC3)CC2)c1C,.,i,i,i,10%,.
Cc1cccc(/C=N/Nc2ccc3ccccc3n2)c1,-3%,i,i,i,.,-6%
COc1ccccc1Cn1c(/C=C/c2ccccc2)nc2ccccc21,-21%,16µM*,i,5.2µM*,1%,-17%
CC(=O)CCC(=O)NC1CCCc2c1cnn2-c1ccc(C(C)(C)C)cc1 (stereo not given),-9%,i,?,?,-11%,-10%
CCC(=O)Nc1cc(ON=C(C)C)cc([N+](=O)[O-])c1,8%,i,i,i,-2%,-1%
Cc1ccc(N(CCC#N)C(=O)CCl)cc1C,13µM*,?,.,?,?,9.2µM*
O=C(O)CCc1cccc2ccccc12,.,i,.,i,.,.
SMILES,HT1080 IDH1KD tx,KB-3-1 cytotox,S2 tox,KB-V1 MDR tox,ATXN2 expr inh,HT1080-NT tox
CCOC(=O)C1=C(Nc2ccccc2)CC(C)(O)C(C(=O)OCC)C1c1ccc(Cl)cc1 (stereo not given),-8%,?,?,21µM*,?,-7%
COc1ccc(CN(CCC(c2ccccc2)c2ccc(OC(C)C)cc2)C(=O)CCl)cc1OC (stereo not given),1.6µM*,10µM*,.,8.2µM*,?,1.5µM*
C=CCc1ccc(OCCCN2CCCC(C)C2)c(OC)c1 (stereo not given),-13%,i,i,?,-3%,5%
COc1cc(O)ccc1/C=N/NC(=O)c1ccc([N+](=O)[O-])cc1,0%,i,i,i,-9%,4%
CCOc1ccc(NC(=S)Nc2ccc3nsnc3c2)cc1,-1%,i,i,i,7%,-14%
Cc1ccc2nc(N(CCCN(C)C)C(=O)c3ccc(S(=O)(=O)N4CCCCCC4)cc3)sc2c1,18µM*,?,i,i,?,?
O=S(=O)(c1ccccc1)c1nc(-c2ccc(F)cc2)oc1NCc1ccccc1,.,i,?,i,-2%,.
COc1ccc(/C=N/NC(=O)Cn2cnc3ccccc3c2=O)cc1,4%,i,i,3.3µM*,-3%,5%
COc1cccc(/C=N/NC(=O)CCn2c3ccccc3c3ccccc32)c1,-13%,i,i,i,-11%,-6%
CCc1ccc(NC(=O)CSc2nnc(-c3ccccc3)n2C)cc1,.,?,.,i,.,.
Cc1ccccc1CSc1nnc(-c2cccs2)n1Cc1ccco1,0%,i,i,5.8µM*,-11%,0%
Cc1cc(/C=C/c2ccnc3ccccc23)ccc1N(C)C,.,7.3µM*,.,13µM*,.,.
CCOC(=O)c1c(NC(=O)Cc2ccccc2)sc2c1CC(C)(C)NC2(C)C,-11%,i,?,i,-33%,-22%
O=C(Cc1ccc(Cl)cc1)c1c[nH]c(C(=O)NCc2cccnc2)c1,?,i,2.5µM*,i,.,-15%
CCN(CC)C(=O)CSc1nnc(SC(C)C(=O)NC2CC2)s1 (stereo not given),17%,i,i,26µM*,-3%,-3%
Cc1ccc(CNC(=O)Cn2ncc3c([nH]c4ccc(C)cc43)c2=O)cc1,.,i,i,i,7%,.
Cc1cc(C)c(S(=O)(=O)Nc2ccc3oc(C)c(C(=O)OC(C)C)c3c2)cc1C,.,i,?,?,?,.
CCOC(=O)C1=C[C@]2(CC)CCCN3CCc4c(n1c1ccccc41)[C@@H]32,14%,i,?,?,31µM*!,29%
CC(=O)N(C)C1=C(N2CCOCC2)C(=O)c2ccccc2C1=O,0.89µM*,1.2µM*,3.5µM*,12µM*,1.4µM*,1.6µM*
COc1ccc(-c2nn(C)c3sc(C(=O)Nc4cccc(F)c4)cc23)cc1OC,.,i,i,?,?,.

# High-throughput results: PubChem BioAssay, National Center for Advancing Translational Sciences (NCATS)
